Only a sample is shown.
aSyn UTR act: Activators via SNCA 5'UTR binding, MLPCN; alpha-synuclein 5'UTR reporter, activators screen; activity score, % (tested at 7.5 µM), hits read low; 300,000 tested, 7.1% active; AID 1814; in the data active means activity score below about -60%
Numbers stand for hits; i = inactive.

SMILES	aSyn UTR act
CCOC(=O)c1sc(Nc2cccc(Cl)c2)nc1C	-102
CC(C)(C)c1ccc(-c2nnc(N)s2)cc1	-65.0
CC(C)(C)C(=O)/C(=C\c1cccc([N+](=O)[O-])c1)n1cncn1	-129
Cc1ccccc1CSCC(=O)Nc1ccccc1F	-79.5
Cc1ccc(NC(=O)CN2CCCCCC2)cc1[N+](=O)[O-]	-89.9
NC(=O)c1ccccc1N/C=C/C(=O)c1ccc(F)cc1	-65
CCOc1ccc(OCc2ccc(C(=O)N/N=C(\C)c3ccccn3)cc2)cc1	i
Cc1ccc(SCCN2CCC(C)CCC2=O)cc1 (configuration not stated)	-153
CCN(CC)c1nc(C#N)cc(-c2ccc(OC)cc2)n1	-69
Cc1ccc(Nc2nc(COC(=O)COc3ccc(C=O)cc3)cs2)cc1	-107
O=C(CNC(=O)c1cn2ccccc2n1)Nc1ccc(F)c(F)c1	-209
COc1ccc(N=Cc2sc(O)c3ccccc23)cc1	-274.0
CCOc1ccc(N/C=C/C(=O)c2ccc(C)cc2)c([N+](=O)[O-])c1	-197.7
Cc1cccc(N2CCN(C(=O)NC3CCCCC3)CC2)c1C	-95
CCCOc1ccc(/C=N/NC(=S)Nc2ccccc2[N+](=O)[O-])c(O)c1	i
Cc1cc(C(=O)N/N=C/c2ccc(C)s2)n[nH]1	-97.3
CCSc1nnc2ccc(-c3ccc(OC)c(OC)c3)nn12	i
CCc1ccc(NC(=O)CSc2nncn2-c2cccnc2)cc1	-119
O=C(NNC(=S)Nc1ccccc1)c1cccs1	-231
O=C1CN(c2nc(-c3cccs3)nc3sc4c(c23)CCCC4)CCN1	-109
Cc1ccc(Nc2ncccc2C(N)=O)cc1[N+](=O)[O-]	-201
COC(=O)C(C)N1C(=O)S/C(=C/c2cc(C)n(C(C)C)c2C)C1=O (configuration not stated)	-127
CN(C)c1ccc(CCc2ccc(N)cc2)cc1	i
Cc1ccc(/C(N)=N/OC(=O)c2ccc(F)cc2)cc1	-194
O=C(c1cccs1)N1N=C(c2ccc(O)cc2)CC1c1ccccc1 (configuration not stated)	-72
SMILES	aSyn UTR act
O=C(Nc1ccc(NC(=O)c2cccs2)cc1Cl)c1ccco1	-154
COc1ccc(CC(=O)N2CCc3ccccc32)cc1	-74
Cc1nn(-c2ccccc2)c(Cl)c1/C=N/NC(=O)c1ccc(NS(=O)(=O)c2cccs2)cc1	-109
O=C(Nc1ccccc1Cl)c1cc2ccccc2o/c1=N\O	-121
Cc1cc(C)cc(-c2nc(-c3ccncc3)no2)c1	-149
Cc1ccc(-c2cnn(-c3ccccc3)c2N)cc1	-69
COc1ccc(C(=O)/C=C/C(=O)N(CC(=O)NC2CCCCC2)Cc2ccc(F)cc2)c(O)c1	i
COC(=O)c1cc(NC(=O)c2c(Cl)nc3sccn23)cc(C(=O)OC)c1	i
Cn1c(SCC(=O)c2ccc(F)cc2)nnc1-c1cnccn1	-63
CCOc1cccc(C(=O)Nc2cccc(-c3nnc(-c4ccccc4)o3)c2)c1	-77.2
Cc1nn(C)c(C)c1CNC(=O)Nc1cccc(Cl)c1	-106
Cc1ccc(/C=C2/SC(=S)N(CCCC(=O)Nc3ccc(O)cc3)C2=O)cc1	i
COc1ccc(NC(=O)/C=C/c2ccccc2)c([N+](=O)[O-])c1	-175.7
Cc1ccc(C)c(OCC(=O)Nc2c[nH]c(=O)[nH]c2=O)c1	i
Cn1cc(SCC(=O)Nc2ccc3c(c2)OCCO3)c2ccccc21	-78
COCc1nnc(NC(=O)c2sc3ccccc3c2Cl)s1	-102
COc1cc(C(=O)Oc2c(CN3CCOCC3)cc(Cl)c3cccnc23)cc(OC)c1OC	i
COc1cc2ccccc2cc1C(=O)Nc1nccs1	-256
Cc1ccc(NC(=O)c2ccc3ccccc3n2)cc1S(=O)(=O)N(C)C	-121
CC(=O)Nc1ccc(/C=C/c2nc(-c3ccccc3O)n[nH]2)cc1	-202.2
CCS(=O)(=O)Nc1ccc(C2=NN(S(C)(=O)=O)C(c3cccs3)C2)cc1 (configuration not stated)	-101
O=c1c2ccccc2nnn1COc1cccc(Cl)c1	-107
COc1ccc(C(=O)Nc2ccc(SC(F)F)cc2)cc1	-160
O=C(Nc1ncc(Cc2cccc(Cl)c2)s1)c1cccs1	-192.4
Nc1ccc2nc(SCC(=O)c3ccccc3)sc2c1	-74.5
SMILES	aSyn UTR act
COc1ccc(OC)c(C(=O)CC2OC(=O)c3ccccc32)c1 (configuration not stated)	-70.3
CCOc1ccc2nc(NC(=O)CSc3nnc(-c4ccncc4)n3CC3CCCO3)sc2c1 (configuration not stated)	-76
CC(C)(C)Cc1nnc(NC(=O)c2ccc([N+](=O)[O-])cc2)s1	-77
Cc1ccc(OC(=O)c2cccc(S(=O)(=O)N3CCCC3)c2)c(-n2nc3ccccc3n2)c1	-162
Cc1c(C(=O)Nc2nnc(C(F)(F)F)s2)oc2ccccc12	-236
COc1ccc(CNC(=O)Nc2cccc(C)c2)cc1	-153
CCOc1ccc2nc(NC(=O)c3ccc(OCC4CCCO4)cc3)sc2c1 (configuration not stated)	-99
O=C(CSc1ccc(F)cc1)NC1CCCCC1	-69
COc1ccc(/C=N/NC(=S)Nc2ccccc2)cc1	-72
COc1cc(NC(=O)CCc2ccccc2)nc(OC)n1	-71
CCn1cc(C(=O)O)c(=O)c2cnc(N3CCN(C(=S)Nc4ccccc4Cl)CC3)nc21	-112
O=C(Nc1nc(COc2ccccc2)cs1)C1CCC1	-103
O=C(N/N=C/c1sc(N2CCOCC2)nc1-c1ccccc1)c1cccc(S(=O)(=O)N2CCCC2)c1	i
Nc1ccc(C(=O)N/N=C2\CCCc3c2[nH]c2ccccc32)cc1	-73
CC(C)C(=O)Nc1cccc(NC(=S)NC(=O)c2cccs2)c1	-126
COc1cccc(Nc2ccc(C(=O)O)cc2N)c1	-118
C/C(CC(=O)Nc1ccc(Cl)c(C(F)(F)F)c1)=N\NC(=O)c1ccccc1O	-82
Cc1ccccc1OCCNC(=O)c1ccc2ccccc2n1	-148.7
CCOc1ccc(OCC(=O)Nc2nccs2)cc1	i
Nc1[nH]n(-c2ccccc2)c(=O)c1N=Nc1ccccc1	-138
Cc1cc(C)c(-c2nc3ccccc3s2)[nH]1	-190.2
CC(=O)n1cc(N(C(=O)CCl)c2ccc(C)cc2)c2ccccc21	i
CCCN(CCC)c1ccc(/C=C/c2ccc3cc(OCC)ccc3n2)cc1	-112.1
COc1ccc(C(=O)c2ccsc2N)cc1	-97
COc1cn(-c2ccccc2)nc1C(=O)Nc1ccc(C)cc1	-90
SMILES	aSyn UTR act
COc1ccc(NC(=S)Nn2cnnc2)cc1OC	-95
COc1ccc(O)c(/C=N/NC(=S)Nc2cccc(S(=O)(=O)N(C)C)c2)c1	i
Cc1ccc(NC(=O)c2ccc(OC(=O)c3cc4ccccc4o3)cc2)cc1	-124.1
O=C(NCc1ccccc1Cl)c1cc2ccccc2oc1=O	-144.3
CNc1sc(C(=O)c2ccccc2F)c(N)c1-c1nc2ccccc2s1	-84
S=C(Nc1ccccn1)c1ccccn1	-115
COc1ccc2nc(SCC(=O)NC3CC3)c(C#N)cc2c1	-68.3
COc1ccc2c(c1OC)CN1CCc3cc4c(cc3[C@@H]1[C@@H]2O)OCO4	-69.1
COc1ccc2oc(=O)c(C(=O)Nc3cccc(C)c3)cc2c1	-127.6
CSc1nc2ccc3nc(NC(=O)c4ccccc4)sc3c2s1	-318
Cc1ccc(Oc2ncnc3sccc23)cc1	-143
COc1c(OC)c(O)c2c(=O)cc(-c3c(O)cccc3O)oc2c1OC	-64
O=C(O)/C(=C\C(=O)c1ccccc1)Nc1ccccc1	-91
Cc1ccc(C(=O)C(C(=O)/C=C/c2ccccc2)=C2SCCCS2)cc1	-102.2
COc1ccc2nc(NC(=O)CSc3cn[nH]n3)sc2c1	-68

Source: PubChem BioAssay
